The panel holds about 83,000 compounds, 20% with a hit somewhere; the sample as a whole holds those more often.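 Cells were grown in 96-well plates and exposed to the test compound at a single concentration for 48 hours; results are reported as percent growth, with values below 10 considered active.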 Activity calls are given as the source filed them.

The first assay deals with MDA-MB-435 melanoma. Briefly: NCI-60 one-dose screen, 48 h (100 = growth as untreated, 0 = no growth, -100 = all killed). Conditions: 10 µM unless noted.
Take `COc1ccccc1S(=O)Nc1ccccc1` (centres undefined): the growth is 97.6% (inactive).

As for `O=C(C[n+]1ccn(CC(OCc2ccc(Cl)cc2Cl)c2ccc(Cl)cc2Cl)c1)c1ccc(F)cc1` (centres undefined), the growth was -92.5% (active).

For the molecule `C=C(C)[C@@H]1CC[C@]2(C(=O)NCCNCCNCCN)CC[C@]3(C)[C@H](CC[C@@H]4[C@@]5(C)CC[C@H](O)C(C)(C)[C@@H]5CC[C@]43C)[C@@H]12`, the growth was -89.2% [100 µM] (active).

For `CCOC(=O)c1c[nH]c2cc(OCC3CC3)c(OCC3CC3)cc2c1=O`, the growth was 107% (inactive).

With `O=[N+]([O-])c1cc([N+](=O)[O-])c(NN=C(c2ccc(O)cc2)c2ccc(O)cc2)cc1Cl`, the growth was -62.1% (active).

In the case of `Cc1ccc(Cn2c(O)c(N=NC(=O)c3ccc(S(N)(=O)=O)cc3)c3ccccc32)cc1`, the growth was 102% (inactive).

As to `CCN(CC)CCCCCCNc1cccc2cc(Br)cnc12`, the growth is 31.5% (inactive).

Regarding `CCN(CCNc1ccc(C)c2sc3cc(Cl)ccc3c(=O)c12)CC(C)O` (centres undefined), the growth was 6% (active).

In the case of `COc1cc2c(c(OC)c1OC)-c1cc(I)c(O)cc1[C@@H](NC(C)=O)CC2`, the growth is 6.18% (active).

Regarding `CCNC(=O)N1CCc2c(Cl)c3c(c(OC)c2[C@@H]1[C@H]1OCc2c1ccc(OC)c2OC)OCCO3`, the growth is -43.4% (active).

On to `O=C(Nc1ccccc1)Nc1ccc(C(=O)/C=C/c2ccc(N3CCCC3)cc2)cc1`, for which the growth was 4.29% (active).

Regarding `CC(C)(C)c1cc(C(=O)Nc2ccccc2C(=O)NCCN)cc(C(C)(C)C)c1`, the growth was -73.3% (active).

With `O=S(=O)(/N=c1/n(-c2ccccc2)nc2n1CCN2C1=NCCN1)c1ccc(-c2ccccc2)cc1`, the growth was 94.4% (inactive).

On to `Brc1ccc(-c2nnc3c4[nH]ccc4ncn23)cc1`, for which the growth was 97.8% (inactive).

In the case of `Cc1ccc(NCCN2CCCCC2)c2c(=O)c3ccccc3sc12`, the growth is 31.4% (inactive).

Turning to `CCCCCCSc1ncnc2nc[nH]c12`, the growth is 84.9% (inactive).

Turning to `COc1ccc(CC(C#N)c2ccc(Cl)cc2)cc1` (centres undefined), the growth was 0.297% (active).

Regarding `CC(C)[C@H]1CCC2=C3CC[C@]45OC(=O)[C@@]6(CCC(C)(C)C[C@H]64)CC[C@@]5(C)[C@]3(C)CC[C@@]21C`, the growth is 78.5% [100 µM] (inactive).

Turning to `O=C(N=c1n(-c2ccccc2)nc2n1CCN2C1=NCCN1)c1ccc(Cl)cc1`, the growth was 42.1% (inactive).

As to `CNc1cc(C(=O)O)nc(NC)n1`, the growth is 95.6% (inactive).

As to `O=C(O)CSCc1nnc2n(Cc3ccccc3)c(=O)c3c4c(sc3n12)CCCC4`, the growth was 112% (inactive).

`CCCCCCCCCCCCNC(=S)N/N=C/c1ccccc1O`: the growth was 80.5% (inactive).

In the case of `COc1ncc(-c2ccc3nccc(C#CCCCCC(=O)NO)c3c2)cc1NS(=O)(=O)c1ccc(F)cc1F`, the growth was -7.72% (active).

As for `O=C(NCc1ccccc1)C(Cl)Cl`, the growth was 103% (inactive).

For the molecule `C=C(C)[C@@H]1CC[C@]2(COCCCN)CC[C@]3(C)[C@H](CC[C@@H]4[C@@](C)(CCCNCCCN)[C@H](C(=C)C)CC[C@]43C)[C@@H]12`, the growth is -68.5% [100 µM] (active).

On to `C=C(C)[C@@H]1CC[C@]2(C(=O)N3CCN(C)CC3)CC[C@]3(C)[C@H](CC[C@@H]4[C@@]5(C)C/C(=C/c6ccncc6)[C@H](O)C(C)(C)[C@@H]5CC[C@]43C)[C@@H]12`, for which the growth was -39.7% [100 µM] (active).

`COc1cc2c(c(OC)c1OC)-c1ccc(NNC(N)=S)c(=O)cc1[C@@H](NC(C)=O)CC2`: the growth is -12.2% (active).

As for `O=C(Oc1ccc(Cl)cc1[N+](=O)[O-])Oc1ccc(Cl)cc1[N+](=O)[O-]`, the growth is 120% (inactive).

Consider `COCc1nc2ccccc2[nH]1`, for which the growth is 102% (inactive).

In the case of `CCOC(=O)n1cc(C2=C(c3ccc(OC)c(OC)c3)COC2=O)c2ccccc21`, the growth was -18.4% (active).

With `CC(=O)Nc1ccc2nc3ccc(NC(C)=O)cc3[n+](-c3ccccc3)c2c1`, the growth is 123% (inactive).

In the case of `C=C(C)[C@@H]1CC[C@]2(C(N)=O)CC[C@]3(C)[C@H](CC[C@@H]4[C@@]5(C)C/C(=C/c6cccnc6)[C@H](O)C(C)(C)[C@@H]5CC[C@]43C)[C@@H]12`, the growth was 9% [100 µM] (active).

As to `CC(C)(C)OC(=O)N1C=C/C(=C\Cn2cc(-c3ccccc3)nn2)CC1`, the growth is 85.2% (inactive).

Turning to `COc1ccc2c(c1)c(-c1noc(C(=O)c3cn(C)c4ncc(Br)cc34)n1)cn2C`, the growth is 63.1% (inactive).

As for `COc1cccc(-c2[nH]c(=S)ncc2C(=O)c2ccccc2)c1`, the growth was -20% (active).

As for `COc1cc(C)cc2oc3oc(=N)c(C(=O)c4ccccc4)cc3c(=O)c12`, the growth was 102% (inactive).

Regarding `COc1cc(/C=C/C(=O)/C=C/c2ccc(-n3ccnc3C)cc2)ccc1O`, the growth is -3.29% (active).

The next assay concerns SW-620 colon. Described as above. The note with it: 10 µM unless noted.
In the case of `COc1ccccc1S(=O)Nc1ccccc1` (centres undefined), the growth was 72% (inactive).

Turning to `O=C(C[n+]1ccn(CC(OCc2ccc(Cl)cc2Cl)c2ccc(Cl)cc2Cl)c1)c1ccc(F)cc1` (centres undefined), the growth is -89.9% (active).

In the case of `C=C(C)[C@@H]1CC[C@]2(C(=O)NCCNCCNCCN)CC[C@]3(C)[C@H](CC[C@@H]4[C@@]5(C)CC[C@H](O)C(C)(C)[C@@H]5CC[C@]43C)[C@@H]12`, the growth was -86.7% [100 µM] (active).

As to `CCOC(=O)c1c[nH]c2cc(OCC3CC3)c(OCC3CC3)cc2c1=O`, the growth is 100% (inactive).

On to `O=[N+]([O-])c1cc([N+](=O)[O-])c(NN=C(c2ccc(O)cc2)c2ccc(O)cc2)cc1Cl`, for which the growth was -75% (active).

As for `Cc1ccc(Cn2c(O)c(N=NC(=O)c3ccc(S(N)(=O)=O)cc3)c3ccccc32)cc1`, the growth was 100% (inactive).

For the molecule `CCN(CC)CCCCCCNc1cccc2cc(Br)cnc12`, the growth was 56.5% (inactive).

In the case of `CCN(CCNc1ccc(C)c2sc3cc(Cl)ccc3c(=O)c12)CC(C)O` (centres undefined), the growth is 11.9% (inactive).

As to `COc1cc2c(c(OC)c1OC)-c1cc(I)c(O)cc1[C@@H](NC(C)=O)CC2`, the growth is 31.4% (inactive).

`CCNC(=O)N1CCc2c(Cl)c3c(c(OC)c2[C@@H]1[C@H]1OCc2c1ccc(OC)c2OC)OCCO3`: the growth is 17.5% (inactive).

For `O=C(Nc1ccccc1)Nc1ccc(C(=O)/C=C/c2ccc(N3CCCC3)cc2)cc1`, the growth was 83.6% (inactive).

Turning to `CC(C)(C)c1cc(C(=O)Nc2ccccc2C(=O)NCCN)cc(C(C)(C)C)c1`, the growth was -56.8% (active).

Regarding `O=S(=O)(/N=c1/n(-c2ccccc2)nc2n1CCN2C1=NCCN1)c1ccc(-c2ccccc2)cc1`, the growth is 98.3% (inactive).

Consider `Brc1ccc(-c2nnc3c4[nH]ccc4ncn23)cc1`, for which the growth is 94% (inactive).

`Cc1ccc(NCCN2CCCCC2)c2c(=O)c3ccccc3sc12`: the growth was 15.3% (inactive).

As to `CCCCCCSc1ncnc2nc[nH]c12`, the growth was 101% (inactive).

For the molecule `COc1ccc(CC(C#N)c2ccc(Cl)cc2)cc1` (centres undefined), the growth is 49% (inactive).

For `CC(C)[C@H]1CCC2=C3CC[C@]45OC(=O)[C@@]6(CCC(C)(C)C[C@H]64)CC[C@@]5(C)[C@]3(C)CC[C@@]21C`, the growth is 78.7% [100 µM] (inactive).

For the molecule `O=C(N=c1n(-c2ccccc2)nc2n1CCN2C1=NCCN1)c1ccc(Cl)cc1`, the growth was 79.5% (inactive).

Regarding `CNc1cc(C(=O)O)nc(NC)n1`, the growth was 98.1% (inactive).

For `O=C(O)CSCc1nnc2n(Cc3ccccc3)c(=O)c3c4c(sc3n12)CCCC4`, the growth is 107% (inactive).

On to `CCCCCCCCCCCCNC(=S)N/N=C/c1ccccc1O`, for which the growth is 91.8% (inactive).

On to `COc1ncc(-c2ccc3nccc(C#CCCCCC(=O)NO)c3c2)cc1NS(=O)(=O)c1ccc(F)cc1F`, for which the growth is -30.9% (active).

For the molecule `O=C(NCc1ccccc1)C(Cl)Cl`, the growth was 107% (inactive).

Turning to `C=C(C)[C@@H]1CC[C@]2(COCCCN)CC[C@]3(C)[C@H](CC[C@@H]4[C@@](C)(CCCNCCCN)[C@H](C(=C)C)CC[C@]43C)[C@@H]12`, the growth was -67% [100 µM] (active).

`C=C(C)[C@@H]1CC[C@]2(C(=O)N3CCN(C)CC3)CC[C@]3(C)[C@H](CC[C@@H]4[C@@]5(C)C/C(=C/c6ccncc6)[C@H](O)C(C)(C)[C@@H]5CC[C@]43C)[C@@H]12`: the growth was -55.4% [100 µM] (active).

On to `COc1cc2c(c(OC)c1OC)-c1ccc(NNC(N)=S)c(=O)cc1[C@@H](NC(C)=O)CC2`, for which the growth was 24.9% (inactive).

Regarding `O=C(Oc1ccc(Cl)cc1[N+](=O)[O-])Oc1ccc(Cl)cc1[N+](=O)[O-]`, the growth is 109% (inactive).

Turning to `COCc1nc2ccccc2[nH]1`, the growth was 106% (inactive).

Take `CCOC(=O)n1cc(C2=C(c3ccc(OC)c(OC)c3)COC2=O)c2ccccc21`: the growth is 26.5% (inactive).

Consider `CC(=O)Nc1ccc2nc3ccc(NC(C)=O)cc3[n+](-c3ccccc3)c2c1`, for which the growth is 116% (inactive).

As for `C=C(C)[C@@H]1CC[C@]2(C(N)=O)CC[C@]3(C)[C@H](CC[C@@H]4[C@@]5(C)C/C(=C/c6cccnc6)[C@H](O)C(C)(C)[C@@H]5CC[C@]43C)[C@@H]12`, the growth was 18.8% [100 µM] (inactive).

As for `CC(C)(C)OC(=O)N1C=C/C(=C\Cn2cc(-c3ccccc3)nn2)CC1`, the growth was 93.8% (inactive).

`COc1ccc2c(c1)c(-c1noc(C(=O)c3cn(C)c4ncc(Br)cc34)n1)cn2C`: the growth is 43.6% (inactive).

Take `COc1cccc(-c2[nH]c(=S)ncc2C(=O)c2ccccc2)c1`: the growth was 66.6% (inactive).

For `COc1cc(C)cc2oc3oc(=N)c(C(=O)c4ccccc4)cc3c(=O)c12`, the growth was 104% (inactive).

Take `COc1cc(/C=C/C(=O)/C=C/c2ccc(-n3ccnc3C)cc2)ccc1O`: the growth is 2.17% (active).

These data come from PubChem BioAssay (NCI).
